This note sets out measurements from PubChem BioAssay (Tox21).

SMILES strings stand for the structures. A number with no mark means an inactive call. Results filed as inconclusive are left out. Activity calls are given as the source filed them. Unless noted, calls follow the shape of the dose curve; as a rule, active = well fitted inhibition curve with a large enough effect in the repeat runs (not every such curve was filed as active); inconclusive = weak or mixed curves; inactive = flat fitted curve, though single readings scatter.
% is scaled to controls: 0 for no effect and ±100 for the full control effect.

Sequence of Thyrotropin-releasing hormone receptor (Homo sapiens) (P34981 whole entry, looked up): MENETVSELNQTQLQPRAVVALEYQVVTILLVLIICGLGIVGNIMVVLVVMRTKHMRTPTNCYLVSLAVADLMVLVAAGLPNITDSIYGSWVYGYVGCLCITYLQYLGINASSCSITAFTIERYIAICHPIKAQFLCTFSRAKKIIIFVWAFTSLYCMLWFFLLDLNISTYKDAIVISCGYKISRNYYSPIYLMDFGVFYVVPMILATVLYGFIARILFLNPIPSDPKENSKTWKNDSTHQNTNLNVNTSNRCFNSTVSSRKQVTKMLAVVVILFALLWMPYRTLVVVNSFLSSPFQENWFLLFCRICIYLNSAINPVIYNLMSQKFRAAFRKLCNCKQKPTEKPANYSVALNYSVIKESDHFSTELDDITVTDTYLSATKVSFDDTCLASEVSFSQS

Test system in the first assay: not listed separately
Put plainly: qHTS assay to identify small molecule agonists of the TGF-beta/Smad signaling pathway - cell viability counter screen (AID 1346829; active = well fitted cell-killing curve with a large enough effect in the repeat runs; also: top concentration of the series differs between compounds; nearly all actives have a fitted effect of over 45% in size). To be noted: SBE-bla HEK293T viability, CellTiter-Glo luminescence, 5 h; series mostly up to 76.8 µM. In a few lines: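 Same-well cytotoxicity: CellTiter-Glo added after the 2 hr room-temperature beta-lactamase substrate step, luminescence measured 30 min later; cells had 5 hr of compound at 37 C.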
For orientation: Quantitative high-throughput screening tests each substance at several concentrations.
Turning to `SCCSCCS`, the compound was called inactive.
`CCCCCCCCOC(C)=O`: the outcome was inactive.
On the same count and under the same terms, as for `COCCOCCOCCOC`, the entry is “inactive”; as for `O=C(O)c1c(Cl)ccc(Cl)c1Cl`, “inactive”.
On the same count and under the same terms, under `CC1=NN(c2ccc(S(=O)(=O)O)cc2)C(=O)C1N=Nc1ccccc1` (configuration not stated) stands “inactive”; under `Cc1ccc(C(=O)C(=O)O)cc1C`, “inactive”.
Turning to `CCCCCCCCCOCC1CO1` (configuration not stated), the compound was classed as inactive.
Consider `O=c1[nH]c(=O)c2[nH]c(=O)[nH]c2[nH]1`, for which the activity change, negative = cytotoxicity was -0.0048% [at 6.97 µM].
With `O=C1NC2NC(=O)NC2N1` (configuration not stated), the compound was called inactive.
Consider `CCN(Cc1cccc(S(=O)(=O)O)c1)c1ccccc1`, for which the compound was called inactive.
`CCC(C)(C)C1CCC(=O)CC1`: the compound was classed as inactive.
Take `CCCCCC1Nc2cc(C(F)(F)F)c(S(N)(=O)=O)cc2S(=O)(=O)N1` (configuration not stated): the compound was classed as inactive.
Turning to `CCCCC(=O)N(C)C`, the outcome was inactive.
Turning to `O=c1[nH]c(=O)c2ccccc2o1`, the result was inactive.
Consider `CC(=O)OC(C)c1ccccc1` (configuration not stated), for which the result was inactive.
Turning to `Cc1ccc(S(=O)(=O)NC(=O)NC2CCCCCCC2)cc1`, the call was inactive.
Take `O=S1(=O)CCCC1`: the outcome was inactive.
For `CCCOCCOCCOCCO`, the call was inactive.
In the case of `CC(C)CCCC(C)CC=O` (configuration not stated), the compound was called inactive.
Same read-out and setting: under `NCCc1ccn[nH]1` stands “inactive”.
On the same count and under the same terms, under `CC(Cl)COP(=O)(OCC(C)Cl)OCC(C)Cl` (configuration not stated) stands “inactive”; under `Nc1ccc(S(=O)(=O)Nc2ccccn2)cc1`, “inactive”.
As for `NS(=O)(=O)c1ccc(Cl)c(S(N)(=O)=O)c1`, the compound was classed as inactive.
Turning to `CC(C)C(=O)Nc1cccc(C(F)(F)F)c1`, the outcome was inactive.
With `OC(CCN1CCCCC1)(c1ccccc1)c1ccccc1`, the compound was called inactive.

Test system in another assay: not listed separately
In words: qHTS assay to identify small molecule agonists of the TGF-beta/Smad signaling pathway (AID 1346859; active = well fitted activation curve with a large enough effect in the signal ratio in the repeat runs, not every such curve was filed as active; the % refers to the signal ratio). To be noted: SBE-bla HEK293T, TGF-beta/Smad beta-lactamase reporter, 5 h; series mostly up to 76.8 µM. In a few lines:
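After overnight seeding, SBE-bla HEK 293T cells are dosed with compounds in DMSO and kept 5 hr at 37 C, 5% CO2. LiveBLAzer-type FRET substrate is then applied for 2 hr at room temperature.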
As for `CO[Si](CCCCl)(OC)OC`, the result was inactive.
For the compound `c1ccccc1`, the compound was classed as inactive.
Same read-out and setting: under `CCCCC(CC)COC(=O)c1ccccc1` (configuration not stated) stands “inactive”.
In the case of `COc1ccc(N=Nc2cc(C)c(N=Nc3ccc(S(=O)(=O)O)cc3)cc2OC)cc1`, the call was inactive.
Same read-out and setting: under `Cc1ccc2c(c1)c1c3n2CCNC3CCC1` (configuration not stated) stands “inactive”.
Regarding `CCCCCCCCCCCCC1CO1` (configuration not stated), the compound was called inactive.
As for `CC(=O)Nc1ncc([N+](=O)[O-])s1`, the call was inactive.
The same measure, in the same setting: as for `C1=C\CC/C=C\CC/1`, the entry is “inactive”; as for `CCCCCN(CCCOC)C(=O)C(CCC(=O)O)NC(=O)c1ccc(Cl)c(Cl)c1` (configuration not stated), “inactive”.
Same read-out and setting: under `CC(=O)/C=C/c1ccco1` stands “inactive”.
`C=CCOCC(O)CCl` (configuration not stated): the compound was called inactive.
Consider `Nc1c(NC/C=C\COc2cc(CN3CCCCC3)ccn2)c(=O)c1=O`, for which the activation was -0.0935% [at 15.8 µM].
For the compound `Cc1nc(C)nc(N2C[C@@H](C)N(c3ccnc([C@@H](C)O)n3)[C@@H](C)C2)n1`, the call was inactive.
On to `SCCSCCS`, for which the result was inactive.
As to `CCCCCCCCOC(C)=O`, the outcome was inactive.
Still for that read-out and setting: under `COCCOCCOCCOC` stands “inactive”; under `O=C(O)c1c(Cl)ccc(Cl)c1Cl`, “inactive”; under `CC1=NN(c2ccc(S(=O)(=O)O)cc2)C(=O)C1N=Nc1ccccc1` (configuration not stated), “inactive”.
As to `Cc1ccc(C(=O)C(=O)O)cc1C`, the result was inactive.
Consider `CCCCCCCCCOCC1CO1` (configuration not stated), for which the compound was called inactive.
On to `O=c1[nH]c(=O)c2[nH]c(=O)[nH]c2[nH]1`, for which the activation was -2.44% [at 6.97 µM].
Regarding `O=C1NC2NC(=O)NC2N1` (configuration not stated), the compound was called inactive.
On to `CCN(Cc1cccc(S(=O)(=O)O)c1)c1ccccc1`, for which the outcome was inactive.
For `CCC(C)(C)C1CCC(=O)CC1`, the call was inactive.
As to `CCCCCC1Nc2cc(C(F)(F)F)c(S(N)(=O)=O)cc2S(=O)(=O)N1` (configuration not stated), the compound was classed as inactive.
Turning to `CCCCC(=O)N(C)C`, the compound was called inactive.
The same measure, in the same setting: under `O=c1[nH]c(=O)c2ccccc2o1` stands “inactive”.
With `CC(=O)OC(C)c1ccccc1` (configuration not stated), the outcome was inactive.
With `Cc1ccc(S(=O)(=O)NC(=O)NC2CCCCCCC2)cc1`, the compound was classed as inactive.
Turning to `O=S1(=O)CCCC1`, the compound was called inactive.
As for `CCCOCCOCCOCCO`, the call was inactive.
Regarding `CC(C)CCCC(C)CC=O` (configuration not stated), the result was inactive.
On the same count and under the same terms, as for `NCCc1ccn[nH]1`, the entry is “inactive”; as for `CC(Cl)COP(=O)(OCC(C)Cl)OCC(C)Cl` (configuration not stated), “inactive”.
As for `Nc1ccc(S(=O)(=O)Nc2ccccn2)cc1`, the compound was called inactive.
Turning to `NS(=O)(=O)c1ccc(Cl)c(S(N)(=O)=O)c1`, the call was inactive.
`CC(C)C(=O)Nc1cccc(C(F)(F)F)c1`: the result was inactive.
Consider `OC(CCN1CCCCC1)(c1ccccc1)c1ccccc1`, for which the outcome was inactive.

The target in the next assay is Thyrotropin-releasing hormone receptor (Homo sapiens) (UniProt P34981). In words: qHTS assay to identify small molecule antagonists of the thyrotropin-releasing hormone receptor (TRHR) signaling pathway (AID 1346877). To be noted: TRHR-HEK293, TRH-induced calcium fluorescence, antagonist mode; series mostly up to 51.3 µM. The essentials:
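Intracellular calcium fluorescence, read kinetically every second over 3 min, reports TRH-evoked signalling in HEK293 cells carrying TRHR. Test compounds were added 5 min ahead of a 1 nM TRH challenge.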
As to `CO[Si](CCCCl)(OC)OC`, the result was inactive.
Still for that read-out and setting: as for `c1ccccc1`, the entry is “inactive”; as for `CCCCC(CC)COC(=O)c1ccccc1` (configuration not stated), “inactive”; as for `COc1ccc(N=Nc2cc(C)c(N=Nc3ccc(S(=O)(=O)O)cc3)cc2OC)cc1`, “inactive”.
Same read-out and setting: as for `Cc1ccc2c(c1)c1c3n2CCNC3CCC1` (configuration not stated), the entry is “inactive”; as for `CCCCCCCCCCCCC1CO1` (configuration not stated), “inactive”.
Turning to `CC(=O)Nc1ncc([N+](=O)[O-])s1`, the result was inactive.
The same measure, in the same setting: under `C1=C\CC/C=C\CC/1` stands “inactive”; under `CCCCCN(CCCOC)C(=O)C(CCC(=O)O)NC(=O)c1ccc(Cl)c(Cl)c1` (configuration not stated), “inactive”.
`CC(=O)/C=C/c1ccco1`: the result was inactive.
Still for that read-out and setting: as for `C=CCOCC(O)CCl` (configuration not stated), the entry is “inactive”.
Turning to `Nc1c(NC/C=C\COc2cc(CN3CCCCC3)ccn2)c(=O)c1=O`, the activity, negative = inhibition is -1.01% [at 10.5 µM].
On to `SCCSCCS`, for which the result was inactive.
For `COCCOCCOCCOC`, the result was inactive.
On the same count and under the same terms, as for `O=C(O)c1c(Cl)ccc(Cl)c1Cl`, the entry is “inactive”; as for `CC1=NN(c2ccc(S(=O)(=O)O)cc2)C(=O)C1N=Nc1ccccc1` (configuration not stated), “inactive”.
For the compound `O=c1[nH]c(=O)c2[nH]c(=O)[nH]c2[nH]1`, the activity, negative = inhibition is 0.0155% [at 4.65 µM].
For `O=C1NC2NC(=O)NC2N1` (configuration not stated), the outcome was inactive.
Still for that read-out and setting: as for `CCN(Cc1cccc(S(=O)(=O)O)c1)c1ccccc1`, the entry is “inactive”.
Take `CCCCCC1Nc2cc(C(F)(F)F)c(S(N)(=O)=O)cc2S(=O)(=O)N1` (configuration not stated): the result was inactive.
`CCCCC(=O)N(C)C`: the result was inactive.
As for `CC(=O)OC(C)c1ccccc1` (configuration not stated), the result was inactive.
On to `Cc1ccc(S(=O)(=O)NC(=O)NC2CCCCCCC2)cc1`, for which the result was inactive.
Consider `O=S1(=O)CCCC1`, for which the outcome was inactive.
On to `CCCOCCOCCOCCO`, for which the outcome was inactive.
For the compound `CC(C)CCCC(C)CC=O` (configuration not stated), the outcome was inactive.
For `CC(Cl)COP(=O)(OCC(C)Cl)OCC(C)Cl` (configuration not stated), the result was inactive.
For `CC(C)C(=O)Nc1cccc(C(F)(F)F)c1`, the result was inactive.
Consider `OC(CCN1CCCCC1)(c1ccccc1)c1ccccc1`, for which the outcome was inactive.
